Holding throughout (assay): DAPPL (digital affinity profiling via proximity ligation, sequencing); 10 mM Tris-HCl pH 7.5, 50 mM NaCl, 1 mM DTT, 4% glycerol, room temperature, 30 min; GST-TFs on glutathione beads, 16-mer random dsDNA library, 0.1% formaldehyde crosslink after washing; high values mean tight binding
The target of assay [1] is T1, FLI1 (Homo sapiens, UniProt Q01543 1-452).
T1 sequence: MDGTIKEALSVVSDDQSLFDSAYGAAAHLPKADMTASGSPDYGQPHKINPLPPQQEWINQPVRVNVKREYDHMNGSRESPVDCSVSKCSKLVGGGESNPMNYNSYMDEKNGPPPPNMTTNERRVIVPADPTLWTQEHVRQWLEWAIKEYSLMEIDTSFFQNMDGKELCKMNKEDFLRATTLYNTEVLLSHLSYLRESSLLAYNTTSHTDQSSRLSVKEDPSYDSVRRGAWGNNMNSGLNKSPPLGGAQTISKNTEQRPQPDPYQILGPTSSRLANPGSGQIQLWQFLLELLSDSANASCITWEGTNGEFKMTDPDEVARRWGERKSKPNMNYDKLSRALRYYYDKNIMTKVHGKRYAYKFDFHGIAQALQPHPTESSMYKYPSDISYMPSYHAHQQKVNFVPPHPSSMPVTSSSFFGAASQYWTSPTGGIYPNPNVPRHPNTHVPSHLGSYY
The following applies: protein: recombinant; tags: N-terminal GST; dsDNA, one strand shown. The gist of the method: (§1)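 Pools of DNA-barcoded human transcription factors, expressed in yeast as GST fusions on glutathione beads and combined with a tag-only sample, were incubated with 200 nmole of a 16-mer random double-stranded DNA library. Incubation took 30 min at room temperature in Tris/NaCl/DTT/glycerol buffer and was followed by washing, 0.1% formaldehyde crosslinking, proximity ligation (BsaI/T4 ligase, 1 h, 37 °C), PCR amplification and sequencing on an Illumina NextSeq500. Binding signal is the ratio of a hexamer's read frequency for a factor to its frequency for the tag-only sample.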

The target of assay [2] is T2, ELK1 (Homo sapiens, UniProt P19419 1-428).
T2 sequence: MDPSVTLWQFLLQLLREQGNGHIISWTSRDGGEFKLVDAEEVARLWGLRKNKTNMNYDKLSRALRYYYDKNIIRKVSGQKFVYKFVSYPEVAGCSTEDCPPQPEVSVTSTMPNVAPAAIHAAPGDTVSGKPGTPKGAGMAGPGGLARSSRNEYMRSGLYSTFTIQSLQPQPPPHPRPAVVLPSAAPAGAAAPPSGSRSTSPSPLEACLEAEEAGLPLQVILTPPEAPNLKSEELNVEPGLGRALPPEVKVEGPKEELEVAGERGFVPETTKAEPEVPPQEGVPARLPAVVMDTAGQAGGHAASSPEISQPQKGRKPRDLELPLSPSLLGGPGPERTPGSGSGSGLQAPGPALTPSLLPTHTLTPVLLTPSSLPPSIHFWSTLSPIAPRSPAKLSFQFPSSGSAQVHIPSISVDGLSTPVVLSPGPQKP
The conditions noted are these: protein: recombinant; tags: N-terminal GST; dsDNA, one strand shown. The gist of the method:
as §1

Assay [3] has as its target T3, GABPA (Homo sapiens, UniProt Q06546 1-454).
T3 sequence: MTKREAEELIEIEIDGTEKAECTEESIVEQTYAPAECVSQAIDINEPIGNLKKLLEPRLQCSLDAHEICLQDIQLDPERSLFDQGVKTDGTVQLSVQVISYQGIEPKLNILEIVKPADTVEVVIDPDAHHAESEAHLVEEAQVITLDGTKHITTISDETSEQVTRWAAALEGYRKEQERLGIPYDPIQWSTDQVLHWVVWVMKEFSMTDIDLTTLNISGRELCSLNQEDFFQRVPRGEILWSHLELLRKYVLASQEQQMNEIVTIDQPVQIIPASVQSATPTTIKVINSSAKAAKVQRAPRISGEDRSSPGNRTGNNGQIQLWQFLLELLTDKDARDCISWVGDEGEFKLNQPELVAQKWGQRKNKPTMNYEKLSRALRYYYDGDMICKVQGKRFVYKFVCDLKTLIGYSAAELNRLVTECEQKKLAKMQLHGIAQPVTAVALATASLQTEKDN
The following applies: protein: recombinant; tags: N-terminal GST; dsDNA, one strand shown. The gist of the method: as §1

Assay [4] has as its target T4, ERG (Homo sapiens, UniProt P11308 1-479).
T4 sequence: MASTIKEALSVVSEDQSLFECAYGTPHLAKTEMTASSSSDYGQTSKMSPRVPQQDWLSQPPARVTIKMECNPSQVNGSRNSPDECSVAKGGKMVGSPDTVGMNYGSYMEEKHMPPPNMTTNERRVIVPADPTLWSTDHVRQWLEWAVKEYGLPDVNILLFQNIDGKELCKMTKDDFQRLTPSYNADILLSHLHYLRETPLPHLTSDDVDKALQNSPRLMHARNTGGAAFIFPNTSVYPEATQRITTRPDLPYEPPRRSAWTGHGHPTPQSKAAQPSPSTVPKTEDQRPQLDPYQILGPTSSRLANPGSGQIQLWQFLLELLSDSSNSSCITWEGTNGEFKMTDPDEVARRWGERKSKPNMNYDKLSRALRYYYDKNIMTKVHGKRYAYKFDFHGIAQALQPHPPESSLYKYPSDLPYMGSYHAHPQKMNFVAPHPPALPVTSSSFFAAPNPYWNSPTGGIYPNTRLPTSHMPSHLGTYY
The conditions noted are these: protein: recombinant; tags: N-terminal GST; dsDNA, one strand shown. The gist of the method:
as §1

The target in assay [5] is ELF1 (Homo sapiens, UniProt P32519 1-619). The conditions noted are these: protein: recombinant; tags: N-terminal GST; dsDNA, one strand shown. The method in brief:
as §1

For assay [6], the target named is T5, EHF (Homo sapiens, UniProt Q9NZC4 1-300).
T5 sequence: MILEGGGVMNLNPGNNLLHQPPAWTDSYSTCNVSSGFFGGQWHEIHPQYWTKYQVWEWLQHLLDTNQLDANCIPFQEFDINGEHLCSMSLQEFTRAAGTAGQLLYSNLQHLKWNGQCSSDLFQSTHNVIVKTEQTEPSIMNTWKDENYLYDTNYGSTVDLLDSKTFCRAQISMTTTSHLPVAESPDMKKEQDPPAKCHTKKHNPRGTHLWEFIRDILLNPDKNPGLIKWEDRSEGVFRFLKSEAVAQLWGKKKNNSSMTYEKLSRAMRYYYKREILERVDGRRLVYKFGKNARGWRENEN
The following applies: protein: recombinant; tags: N-terminal GST; dsDNA, one strand shown. The method in brief: as §1

The target of assay [7] is SPI1 (Homo sapiens, UniProt P17947 1-270). The following applies: protein: recombinant; tags: N-terminal GST; dsDNA, one strand shown. The method in brief: as §1
In assay [8] the target is SPIB (Homo sapiens, UniProt Q01892 1-262). The following applies: protein: recombinant; tags: N-terminal GST; dsDNA, one strand shown. The gist of the method:
as §1

The target in assay [9] is T6, ELK3 (Homo sapiens, UniProt P41970 1-407).
T6 sequence: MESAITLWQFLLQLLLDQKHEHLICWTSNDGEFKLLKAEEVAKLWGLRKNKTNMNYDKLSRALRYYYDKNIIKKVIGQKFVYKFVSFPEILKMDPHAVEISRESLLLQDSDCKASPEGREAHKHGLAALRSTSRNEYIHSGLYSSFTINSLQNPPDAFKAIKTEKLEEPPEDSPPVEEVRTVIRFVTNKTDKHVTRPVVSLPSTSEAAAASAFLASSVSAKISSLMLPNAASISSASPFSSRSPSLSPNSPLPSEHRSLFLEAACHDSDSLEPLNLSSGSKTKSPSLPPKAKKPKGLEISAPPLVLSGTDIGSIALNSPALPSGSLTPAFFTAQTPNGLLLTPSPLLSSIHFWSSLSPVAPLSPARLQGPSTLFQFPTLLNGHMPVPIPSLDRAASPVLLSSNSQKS
The conditions noted are these: protein: recombinant; tags: N-terminal GST; dsDNA, one strand shown. The gist of the method:
as §1

For assay [10], the target named is T7, FEV (Homo sapiens, UniProt Q99581 1-238).
T7 sequence: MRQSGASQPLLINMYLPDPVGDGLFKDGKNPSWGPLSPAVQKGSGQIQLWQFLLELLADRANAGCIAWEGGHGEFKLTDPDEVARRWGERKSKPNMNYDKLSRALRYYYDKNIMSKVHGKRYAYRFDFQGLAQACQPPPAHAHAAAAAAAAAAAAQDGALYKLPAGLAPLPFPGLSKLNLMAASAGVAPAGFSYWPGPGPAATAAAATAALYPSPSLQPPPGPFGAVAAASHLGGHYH
The following applies: protein: recombinant; tags: N-terminal GST; dsDNA, one strand shown. The gist of the method: as §1

In assay [11] the target is ETV5 (Homo sapiens, UniProt P41161 1-510). The following applies: protein: recombinant; tags: N-terminal GST; dsDNA, one strand shown. The method in brief:
as §1

Assay [12] has as its target HSF1 (Homo sapiens, UniProt Q00613 1-529). The following applies: protein: recombinant; tags: N-terminal GST; chain copies: 3; dsDNA, one strand shown. The method in brief:
as §1

In assay [13] the target is T8, SPIC (Homo sapiens, UniProt Q8N5J4 1-248).
T8 sequence: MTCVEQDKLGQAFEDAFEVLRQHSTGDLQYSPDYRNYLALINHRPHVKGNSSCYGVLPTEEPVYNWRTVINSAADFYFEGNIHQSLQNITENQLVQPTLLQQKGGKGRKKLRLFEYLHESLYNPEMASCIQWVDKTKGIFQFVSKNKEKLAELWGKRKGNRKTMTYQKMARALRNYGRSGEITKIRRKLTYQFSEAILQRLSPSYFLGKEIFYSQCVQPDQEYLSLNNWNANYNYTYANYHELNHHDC
The conditions noted are these: protein: recombinant; tags: N-terminal GST; dsDNA, one strand shown. The method in brief: as §1

Assay [14] addresses ELF4 (Homo sapiens, UniProt Q99607 1-663). The conditions noted are these: protein: recombinant; tags: N-terminal GST; dsDNA, one strand shown. The gist of the method: as §1
The target of assay [15] is T9, ELK4 (Homo sapiens, UniProt P28324-2 1-405).
T9 sequence: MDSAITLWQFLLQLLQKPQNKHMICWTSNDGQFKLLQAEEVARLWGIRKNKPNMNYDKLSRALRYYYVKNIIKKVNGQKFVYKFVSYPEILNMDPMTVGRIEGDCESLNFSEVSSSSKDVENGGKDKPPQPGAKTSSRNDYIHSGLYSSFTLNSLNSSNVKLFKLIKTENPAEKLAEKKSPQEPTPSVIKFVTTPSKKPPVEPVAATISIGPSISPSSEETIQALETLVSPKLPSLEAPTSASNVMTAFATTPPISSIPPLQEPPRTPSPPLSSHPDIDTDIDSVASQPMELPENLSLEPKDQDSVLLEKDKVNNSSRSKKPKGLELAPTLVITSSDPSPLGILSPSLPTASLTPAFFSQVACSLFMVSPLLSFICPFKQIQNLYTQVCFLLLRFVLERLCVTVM
The following applies: protein: recombinant; tags: N-terminal GST; dsDNA, one strand shown. The method in brief:
as §1

In assay [16] the target is T10, ETV2 (Homo sapiens, UniProt O00321 1-342).
T10 sequence: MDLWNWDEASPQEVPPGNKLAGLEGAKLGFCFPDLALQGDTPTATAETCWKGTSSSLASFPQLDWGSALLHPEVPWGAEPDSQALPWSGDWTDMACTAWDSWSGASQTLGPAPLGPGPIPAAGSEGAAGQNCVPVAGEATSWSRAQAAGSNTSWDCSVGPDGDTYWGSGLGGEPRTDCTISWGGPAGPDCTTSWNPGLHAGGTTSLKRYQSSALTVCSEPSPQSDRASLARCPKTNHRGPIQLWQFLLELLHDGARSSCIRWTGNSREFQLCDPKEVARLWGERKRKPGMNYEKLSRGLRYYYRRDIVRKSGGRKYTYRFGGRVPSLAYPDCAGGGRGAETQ
The following applies: protein: recombinant; tags: N-terminal GST; dsDNA, one strand shown. The gist of the method: as §1

For assay [17], the target named is T11, ELF3 (Homo sapiens, UniProt P78545 1-371).
T11 sequence: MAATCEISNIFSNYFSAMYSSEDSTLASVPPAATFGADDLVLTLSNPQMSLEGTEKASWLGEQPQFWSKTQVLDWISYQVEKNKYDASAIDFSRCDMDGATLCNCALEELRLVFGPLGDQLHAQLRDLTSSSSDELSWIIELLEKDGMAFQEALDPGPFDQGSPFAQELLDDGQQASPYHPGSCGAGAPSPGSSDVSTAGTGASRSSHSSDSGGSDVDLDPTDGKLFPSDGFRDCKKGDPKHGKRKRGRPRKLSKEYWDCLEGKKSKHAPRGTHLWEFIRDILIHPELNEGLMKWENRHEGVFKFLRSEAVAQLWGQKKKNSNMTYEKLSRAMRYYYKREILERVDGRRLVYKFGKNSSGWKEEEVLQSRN
The conditions noted are these: protein: recombinant; tags: N-terminal GST; dsDNA, one strand shown. The method in brief:
as §1

Assay [18] concerns the target ETV1 (Homo sapiens, UniProt P50549 1-477). The following applies: protein: recombinant; tags: N-terminal GST; dsDNA, one strand shown. The method in brief: as §1

Data on one sequence can be found in paper PMC7862700, “An all-to-all approach to the identification of sequence-specific readers for epigenetic DNA modifications on cytosine”.

Chain of ELF4 (Q99607 whole entry): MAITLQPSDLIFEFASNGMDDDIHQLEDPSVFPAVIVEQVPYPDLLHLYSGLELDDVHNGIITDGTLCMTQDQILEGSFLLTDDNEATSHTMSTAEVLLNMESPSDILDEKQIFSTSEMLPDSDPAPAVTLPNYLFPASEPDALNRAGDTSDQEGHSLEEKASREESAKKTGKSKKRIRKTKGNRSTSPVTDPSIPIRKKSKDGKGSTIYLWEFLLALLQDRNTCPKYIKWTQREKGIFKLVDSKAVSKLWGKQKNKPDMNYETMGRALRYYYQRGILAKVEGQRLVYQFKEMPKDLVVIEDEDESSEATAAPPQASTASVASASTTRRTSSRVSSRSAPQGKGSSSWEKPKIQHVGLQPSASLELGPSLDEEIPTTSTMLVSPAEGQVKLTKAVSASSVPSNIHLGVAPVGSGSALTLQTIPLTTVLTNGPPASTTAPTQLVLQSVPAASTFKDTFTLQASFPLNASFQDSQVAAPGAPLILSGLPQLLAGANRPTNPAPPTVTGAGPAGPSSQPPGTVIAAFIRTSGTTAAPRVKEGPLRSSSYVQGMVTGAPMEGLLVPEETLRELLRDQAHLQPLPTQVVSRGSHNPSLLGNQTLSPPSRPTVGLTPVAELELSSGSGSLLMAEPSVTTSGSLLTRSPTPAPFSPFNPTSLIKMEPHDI
Chain of HSF1 (Q00613 whole entry): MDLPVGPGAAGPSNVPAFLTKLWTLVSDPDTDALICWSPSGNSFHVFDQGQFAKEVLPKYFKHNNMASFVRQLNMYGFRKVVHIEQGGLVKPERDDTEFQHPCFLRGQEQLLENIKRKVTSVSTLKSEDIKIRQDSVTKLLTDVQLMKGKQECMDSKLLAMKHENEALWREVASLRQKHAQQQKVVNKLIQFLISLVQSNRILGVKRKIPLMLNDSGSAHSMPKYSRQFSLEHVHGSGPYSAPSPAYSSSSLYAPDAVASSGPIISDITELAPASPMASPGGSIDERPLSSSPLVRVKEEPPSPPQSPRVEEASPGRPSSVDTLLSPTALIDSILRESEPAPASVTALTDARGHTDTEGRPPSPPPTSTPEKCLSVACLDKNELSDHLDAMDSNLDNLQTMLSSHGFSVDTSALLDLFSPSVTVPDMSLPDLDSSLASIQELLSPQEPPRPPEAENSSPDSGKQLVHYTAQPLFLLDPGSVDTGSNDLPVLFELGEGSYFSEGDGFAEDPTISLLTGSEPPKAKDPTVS
Chain of SPIB (Q01892 whole entry): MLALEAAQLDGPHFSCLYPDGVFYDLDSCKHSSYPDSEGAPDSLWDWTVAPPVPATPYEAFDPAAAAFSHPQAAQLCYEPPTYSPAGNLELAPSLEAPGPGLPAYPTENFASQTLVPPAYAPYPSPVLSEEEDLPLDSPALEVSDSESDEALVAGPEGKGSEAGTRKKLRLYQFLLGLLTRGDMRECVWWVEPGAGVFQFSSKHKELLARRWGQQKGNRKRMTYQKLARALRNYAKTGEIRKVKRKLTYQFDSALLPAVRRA
Chain of ETV5 (P41161 whole entry): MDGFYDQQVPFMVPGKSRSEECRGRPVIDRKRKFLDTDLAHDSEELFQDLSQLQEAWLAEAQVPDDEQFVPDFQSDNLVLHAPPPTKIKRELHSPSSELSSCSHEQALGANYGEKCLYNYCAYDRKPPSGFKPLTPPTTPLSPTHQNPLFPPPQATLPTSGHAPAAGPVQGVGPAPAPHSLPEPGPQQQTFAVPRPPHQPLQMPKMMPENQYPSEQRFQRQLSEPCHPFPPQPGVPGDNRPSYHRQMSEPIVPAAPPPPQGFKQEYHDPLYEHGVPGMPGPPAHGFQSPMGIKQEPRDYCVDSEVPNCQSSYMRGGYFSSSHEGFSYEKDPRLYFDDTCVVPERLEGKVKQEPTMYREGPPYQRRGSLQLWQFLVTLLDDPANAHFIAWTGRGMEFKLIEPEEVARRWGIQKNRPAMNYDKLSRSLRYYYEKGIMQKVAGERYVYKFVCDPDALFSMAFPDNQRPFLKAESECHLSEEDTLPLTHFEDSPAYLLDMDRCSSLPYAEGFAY
Chain of ELF1 (P32519 whole entry): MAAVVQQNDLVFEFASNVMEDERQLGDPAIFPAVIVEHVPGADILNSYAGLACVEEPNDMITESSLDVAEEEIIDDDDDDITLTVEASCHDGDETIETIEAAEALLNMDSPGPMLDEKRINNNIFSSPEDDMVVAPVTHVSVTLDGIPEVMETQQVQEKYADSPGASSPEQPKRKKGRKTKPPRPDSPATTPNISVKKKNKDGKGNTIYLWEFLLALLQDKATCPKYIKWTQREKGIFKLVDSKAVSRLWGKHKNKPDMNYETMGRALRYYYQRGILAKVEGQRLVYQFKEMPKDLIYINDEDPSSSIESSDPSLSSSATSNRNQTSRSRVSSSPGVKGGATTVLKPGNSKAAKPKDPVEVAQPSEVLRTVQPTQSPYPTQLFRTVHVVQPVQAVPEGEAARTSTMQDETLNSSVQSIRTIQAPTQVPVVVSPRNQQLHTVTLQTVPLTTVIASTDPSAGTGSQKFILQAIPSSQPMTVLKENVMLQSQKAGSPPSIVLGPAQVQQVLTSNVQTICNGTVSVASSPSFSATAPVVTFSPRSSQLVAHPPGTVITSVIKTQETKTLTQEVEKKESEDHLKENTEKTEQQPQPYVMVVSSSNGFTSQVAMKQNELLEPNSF
Chain of ETV1 (P50549 whole entry): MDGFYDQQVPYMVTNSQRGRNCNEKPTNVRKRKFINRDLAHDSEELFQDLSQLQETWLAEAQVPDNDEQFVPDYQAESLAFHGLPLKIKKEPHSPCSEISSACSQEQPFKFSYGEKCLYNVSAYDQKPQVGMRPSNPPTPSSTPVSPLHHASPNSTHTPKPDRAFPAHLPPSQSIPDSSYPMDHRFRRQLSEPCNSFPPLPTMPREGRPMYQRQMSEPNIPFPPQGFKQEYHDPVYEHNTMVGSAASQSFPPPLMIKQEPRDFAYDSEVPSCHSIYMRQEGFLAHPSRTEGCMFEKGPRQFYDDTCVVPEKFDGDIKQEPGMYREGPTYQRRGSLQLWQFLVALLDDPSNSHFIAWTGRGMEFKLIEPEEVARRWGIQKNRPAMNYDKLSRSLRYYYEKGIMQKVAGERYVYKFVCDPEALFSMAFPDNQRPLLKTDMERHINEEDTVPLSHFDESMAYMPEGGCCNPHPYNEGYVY

For the sequence CGTTCC, the binding signal in [1] was 1.43 fold enrichment (6-mer frequency, TF over GST control); in assay [2] it was 1.35 fold enrichment (6-mer frequency, TF over GST control); in [3], 1.29 fold enrichment (6-mer frequency, TF over GST control); in [4], 1.45 fold enrichment (6-mer frequency, TF over GST control); in [5], 1.44 fold enrichment (6-mer frequency, TF over GST control); in [6], 1.42 fold enrichment (6-mer frequency, TF over GST control). The binding signal was 1.44 fold enrichment (6-mer frequency, TF over GST control) in assay [7]; 1.54 fold enrichment (6-mer frequency, TF over GST control) in assay [8]; 1.46 fold enrichment (6-mer frequency, TF over GST control) in assay [9]; 1.5 fold enrichment (6-mer frequency, TF over GST control) in assay [10]; 1.47 fold enrichment (6-mer frequency, TF over GST control) in [11]; 1.44 fold enrichment (6-mer frequency, TF over GST control) in assay [12]. For the same sequence, the binding signal in [13] was 1.51 fold enrichment (6-mer frequency, TF over GST control); in [14], 1.47 fold enrichment (6-mer frequency, TF over GST control); in assay [15] it was 1.31 fold enrichment (6-mer frequency, TF over GST control); in [16], 1.33 fold enrichment (6-mer frequency, TF over GST control); in assay [17], 1.27 fold enrichment (6-mer frequency, TF over GST control); in [18] it was 1.47 fold enrichment (6-mer frequency, TF over GST control).
